The results in this text go back to PubChem BioAssay (NCATS).

The test system of one test is HeLa. Kind of test: Primary qHTS to identify gynecologic anti-cancer compounds using libraries of approved drugs and bioactive compounds (AID 1345084). Further: nearly all actives have a fitted effect of over 55% in size. The following applies: Gynecologic cancer cell panel viability, ATPlite luminescence, 48 h; series mostly up to 57.5 µM. The essentials:
(§1)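 ATP-based viability (ATPlite), 1,000 cells/well, 16 h pre-incubation, 48 h compound at 37 C, 5% CO2, 15 min RT before read.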
(Quantitative high-throughput screening tests each substance at several concentrations.)

A further test has as its system Hek293T. The test is described as above. The note with it: Gynecologic cancer cell panel viability, ATPlite luminescence, 48 h, control line for the selectivity index; series mostly up to 57.5 µM. The essentials:
as §1

The test system of the next test is JEG-3. The description is as above. The note with it: Gynecologic cancer cell panel viability, ATPlite luminescence, 48 h; series mostly up to 57.5 µM. The essentials: as §1
For orientation: Cellular ATP, detected with luciferase, serves as a proxy for viable cell number.

In the next test the test system is OV90. Described as above. The following applies: Gynecologic cancer cell panel viability, ATPlite luminescence, 48 h; series mostly up to 57.5 µM. The essentials:
as §1

In the next test the test system is SKOV3. The test is described as above. The note with it: Gynecologic cancer cell panel viability, ATPlite luminescence, 48 h; series mostly up to 57.5 µM. Summed up: as §1
A further test relates to Tov-21-G. The description is as above. The note with it: Gynecologic cancer cell panel viability, ATPlite luminescence, 48 h; series mostly up to 57.5 µM. The essentials:
as §1

The next test relates to Tov112D. Described as above. The following applies: Gynecologic cancer cell panel viability, ATPlite luminescence, 48 h; series mostly up to 57.5 µM. The essentials: as §1
The nature of test [1]: Drug repurposing screens with cells derived from glioblastoma tumor samples (AID 1345199). Further: nearly all actives have a fitted effect of over 40% in size. The following applies: GBM patient neurospheres viability, ATP luminescence, 48 h. The essentials: (§2)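 Primary testing used CD133+ neurospheres from four GBM patients, seven concentrations, 48 h exposure and ATP-based viability; confirmation added three slower-growing patient lines.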

The next test concerns astro. The description is as above. The note with it: viability, ATP luminescence, 48 h; series mostly up to 45.9 µM. Summed up:
as §2

A further test relates to PA-1. Kind of test: Primary qHTS to identify gynecologic anti-cancer compounds using libraries of approved drugs and bioactive compounds (AID 1345084). Further: nearly all actives have a fitted effect of over 55% in size. The note with it: Gynecologic cancer cell panel viability, ATPlite luminescence, 48 h; series mostly up to 57.5 µM. Summed up:
as §1

[2] abbreviates: at 45.9 µM (top of the series), tumour line B.
Setting [3] is: at 45.9 µM (top of the series), tumour line D.
Where [4] appears, read: at 46 µM (top of the series), tumour line A.
The mark [5] stands for this setting: at 46.1 µM (top of the series), tumour line C.
[6] abbreviates: at 20 µM (top of the series), tumour line C.
The mark [7] stands for this setting: at 21.2 µM (top of the series), tumour line B.
The mark [8] stands for this setting: at 21.2 µM (top of the series), tumour line D.

Records with an inconclusive call do not appear. A number with no mark means an inactive call. Activity calls are given as the source filed them. The call rests on the fitted dose curve; in most records, active means well fitted curve in the direction sought with a large enough effect; inconclusive means small, poorly fitted or top-dose-only effect, or another doubt; inactive means no such curve, though single readings can be large; an effect the other way counts as inactive or inconclusive.
On the % scale 0 is the no-effect control and ±100 the full control effect; potency means the concentration at half of the fitted maximal effect.

On to `C[C@]12C=CC(=O)C=C1CC[C@@H]1[C@@H]2[C@@H](O)C[C@@]2(C)[C@H]1CC[C@]2(O)C(=O)CO`, for which the Potency result with HeLa, in the test on Hek293T, in the test on JEG-3, with OV90, in the test with SKOV3 and in the test on Tov-21-G was “inactive” in each case. The Potency entry in the test with Tov112D and with astro was “inactive” in each case. The activity, negative = cell killing in test [1] (setting [2]) is -12.2%; in test [1] (setting [3]) it was -11.3%; in test [1] (setting [4]) it was -29.3%; in test [1] (setting [5]), -10.5%.
Regarding `CCCCN1CCCC1C(=O)Nc1c(C)cc(C)cc1C` (stereo not drawn), the Potency entry with HeLa, in the test with Hek293T, with JEG-3, with PA-1, with SKOV3 and in the test with Tov-21-G was “inactive” in each case. Also, the Potency entry with Tov112D is “inactive”. Moreover, the activity, negative = cell killing was -5.63% in test [1] (setting [2]), -4.43% in [1] (setting [3]) and -15.9% in [1] (setting [5]). In [1] (tumour line A), the Potency is 22.4 µM (active).
With `CC(=O)[C@H]1CC[C@H]2[C@@H]3C[C@H](C)C4=CC(=O)CC[C@]4(C)[C@H]3[C@@H](O)C[C@]12C`, in the test with HeLa, the Potency is 15.8 µM (active). The Potency result with Hek293T, with JEG-3, in the test on OV90, with SKOV3, in the test with Tov-21-G and in the test with Tov112D was “inactive” throughout. Further, the Potency result in the test with astro was “inactive”. For the same compound, the activity, negative = cell killing in test [1] (setting [6]) was 12.3%; in test [1] (setting [7]), -24.6%.
In the case of `C#C[C@]1(O)CC[C@H]2[C@@H]3CCc4cc(OC5CCCC5)ccc4[C@H]3CC[C@@]21C`, the Potency entry in the test on HeLa, with Hek293T, with JEG-3, in the test on Tov-21-G and with Tov112D was “inactive” each time. Moreover, the Potency was 20 µM (active) in the test on OV90, 4.47 µM (active) in [1] (tumour line A), 10 µM (active) in test [1] (tumour line B) and 22.4 µM (active) in the test on astro. Moreover, the activity, negative = cell killing in [1] (setting [5]) was -25.1%.
Consider `O=C1OCCN1/N=C/c1ccc([N+](=O)[O-])o1`, for which the Potency result in the test with HeLa, with Hek293T, in the test on JEG-3, in the test with OV90, in the test on SKOV3 and with Tov-21-G was “inactive” throughout. The Potency entry in the test with Tov112D and in the test on astro was “inactive” each time. Moreover, the activity, negative = cell killing was 4.9% in test [1] (setting [2]), -7.13% in test [1] (setting [3]), -29.3% in [1] (setting [4]) and 4.37% in [1] (setting [5]).
Consider `C=CCc1ccc(O)c(OC)c1`, for which the Potency result with HeLa, in the test with Hek293T, in the test on JEG-3, in the test with OV90, with PA-1 and in the test on Tov-21-G was “inactive” throughout. For the same compound, the Potency entry in the test with Tov112D and in the test with astro was “inactive” in each case. Also, the activity, negative = cell killing was -13.4% in test [1] (setting [2]), 1.72% in test [1] (setting [3]), -22.5% in test [1] (setting [4]) and 5.7% in test [1] (setting [5]).
As for `CCCCCCCCCCOCC(O)CN` (stereo not drawn), the Potency result in the test with HeLa, with Hek293T, in the test on JEG-3, in the test with PA-1, in the test with Tov-21-G and in the test with Tov112D was “inactive” each time. Moreover, in the test on astro, the Potency was 28.2 µM (active).
For `CNCC[C@@H](Oc1ccccc1C)c1ccccc1`, the Potency entry in the test with HeLa, in the test with Hek293T, with JEG-3, in the test with OV90, in the test on PA-1 and in the test on Tov112D was “inactive” in each case.
In the case of `COc1cccc2c1C(=O)c1c(O)c3c(c(O)c1C2=O)C[C@@](O)(C(=O)CO)C[C@@H]3O[C@H]1C[C@H](N)[C@H](O)[C@H](C)O1`, the Potency with HeLa is 22.4 µM (active); in the test with Hek293T it was 7.94 µM (active); in the test with JEG-3 it was 2.82 µM (active); in the test on OV90, 4.47 µM (active); in the test on SKOV3 it was 2.82 µM (active); in the test on Tov112D, 0.891 µM (active). In addition, the activity, negative = cell killing in test [1] (setting [2]) was -6.08%; in test [1] (setting [3]), -1.75%; in test [1] (setting [4]), -30.7%; in test [1] (setting [5]) it was -4.46%.
`C/C=C(/C(=C/C)c1ccc(O)cc1)c1ccc(O)cc1`: the Potency entry in the test on HeLa, in the test with Hek293T, in the test on JEG-3, with PA-1, in the test on Tov-21-G and with Tov112D was “inactive” each time. The figures for the activity, negative = cell killing in [1] (setting [6]), in [1] (setting [7]) and in test [1] (setting [8]) were -5.62%, -8.12% and -22.4%, respectively.
Take `CCCN1CCCC[C@H]1C(=O)Nc1c(C)cccc1C`: the Potency entry in the test with HeLa, in the test on Hek293T, in the test on JEG-3, in the test on OV90, in the test with PA-1 and in the test on Tov-21-G was “inactive” in each case. The Potency entry with Tov112D and in the test on astro was “inactive” throughout. The results for the activity, negative = cell killing in [1] (setting [2]), in [1] (setting [3]) and in test [1] (setting [5]) were -11.5%, -25.5% and -6.18%, respectively. The Potency in [1] (tumour line A) is 35.5 µM (active).
On to `CN(C)CC/C=C1\c2ccccc2Sc2ccc(Cl)cc21`, for which the Potency entry with HeLa, in the test with Hek293T, in the test with JEG-3, in the test with PA-1 and in the test on Tov-21-G was “inactive” throughout. Besides, in test [1] (setting [5]), the activity, negative = cell killing is -26.8%. Also, the values for the Potency (in test [1] (tumour line A); in [1] (tumour line D); in the test on astro) were 6.31 µM (active), 11.2 µM (active) and 22.4 µM (active), respectively.
`Oc1c(I)cc(I)c2cccnc12`: the Potency entry in the test on HeLa, in the test on Hek293T, in the test on JEG-3, in the test on OV90, in the test with SKOV3 and with Tov112D was “inactive” in each case.
As to `CN1CCC(=C2c3ccccc3Sc3ccccc32)CC1`, the Potency result in the test on HeLa, in the test on Hek293T, in the test on JEG-3, with PA-1, in the test with Tov-21-G and in the test with Tov112D was “inactive” each time. The Potency in the test on astro was 11.2 µM (active).
In the case of `C[C@]12CC[C@H]3[C@@H](CCC4=CC(=O)CC[C@@]43C)[C@@H]1CC[C@@H]2C(=O)CO`, the Potency with HeLa is 3.55 µM (active); in the test with PA-1, 22.4 µM (active). The Potency result in the test on Hek293T, in the test with JEG-3, with OV90, in the test with Tov-21-G, with Tov112D and with astro was “inactive” in each case. Besides, the figures for the activity, negative = cell killing in test [1] (setting [7]) and in test [1] (setting [8]) were -21.2% and -27.5%, respectively.
